From PubChem BioAssay (NCATS)
Records with an inconclusive call do not appear. Active and inactive are the calls of the source. Calls follow the shape of the dose curve; as a rule, active = well fitted inhibition curve with a large enough effect; inconclusive = small, poorly fitted or top-dose-only effect; inactive = flat fitted curve, though single readings scatter.

What was measured:
CRL-7250 = normal cell line; assay: Cytotoxic Profiling of Annotated Libraries Using Quantitative High-Throughput Screening (AID 1296008); conditions: Five cell lines viability, CellTiter-Glo ATP luminescence, 48-72 h; max response: hits give low values; as to max response: % is scaled to controls: 0 for no effect and ±100 for the full control effect
In short: (§1)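 Compounds were pin-transferred onto cells and incubated 48 or 72 hr at 37 degree Celsius, 95% humidity. CellTiter-Glo was added, plates sat 10 min at room temperature, then ATP-coupled luminescence was imaged as the viability read-out.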

HEK293 = assay: as above; conditions: Five cell lines viability, CellTiter-Glo ATP luminescence, 48-72 h; max response: hits give low values
In short: as §1

HaCat = assay: as above; conditions: Five cell lines viability, CellTiter-Glo ATP luminescence, 48-72 h; max response: hits give low values
In short: as §1

KB-3-1 = assay: as above; conditions: Five cell lines viability, CellTiter-Glo ATP luminescence, 48-72 h; max response: hits give low values
In short: as §1

NIH3T3 = assay: as above; conditions: Five cell lines viability, CellTiter-Glo ATP luminescence, 48-72 h; max response: hits give low values
In short: as §1

HEK293T = assay: qHTS assay to identify novel small-molecules to repurpose for Merkel cell carcinoma treatment (AID 1296009); conditions: MCC and control cell lines, CellTiter-Glo viability, 72 h; series mostly up to 44.8 µM
In short: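 qHTS format: cells treated with library compounds in DMSO across 8 (NPC) or 11 (MIPE) concentrations. Readout after 72 hr at 37 degree celsius was CellTiter-Glo luminescence.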
Also: nearly all actives have a fitted effect of over 60% in size.

COCCN(C)Cc1ccc2nc3sc(C(=O)N(C)C4CCCCC4)cn3c2c1
inactive: outcome (CRL-7250) | outcome (HEK293) | max response (HaCat) -3.7% | outcome (KB-3-1) | max response (NIH3T3) -0.706% | Potency (HEK293T)

C[C@H]1[C@H](C)CC[C@]2(C(=O)O)CC[C@]3(C(=O)O)C(=CCC4[C@@]5(C)CC[C@H](O[C@@H]6O[C@H](C)[C@@H](O)[C@H](O)[C@H]6O)C(C)(C)C5CC[C@]43C)[C@H]12 (stereo partly drawn)
inactive: max response (CRL-7250) -5.62% | outcome (HEK293) | max response (HaCat) 2.99% | max response (KB-3-1) 1.93% | outcome (NIH3T3) | Potency (HEK293T)

C=C1C2=CC(O)C(C)C1(C)CC/C(C)=C/CCC1(C)OC1C2=O (stereo not drawn)
inactive: max response (CRL-7250) -9.54% | outcome (HEK293) | max response (HaCat) 1.13% | outcome (KB-3-1) | outcome (NIH3T3) | Potency (HEK293T)

CC1=C(C)C(=O)OC(C(C)(O)C2CCC3C4CC=C5CC(OC6OC(COC7OC(CO)C(O)C(O)C7O)C(O)C(O)C6O)CC(O)C5(C)C4CCC32C)C1 (stereo not drawn)
inactive: max response (CRL-7250) -12.7% | outcome (HEK293) | max response (HaCat) -5.11% | max response (KB-3-1) 2.61% | max response (NIH3T3) -0.0747% | Potency (HEK293T)

C=C1CC2C3(C)C(OC(C)=O)CC(=O)OC(C)(C)C3C(O)C(OC(C)=O)C2(C)C2C(=O)OC(C)C(=O)C12C (stereo not drawn)
inactive: max response (CRL-7250) -7.53% | outcome (HEK293) | max response (HaCat) -15.7% | max response (KB-3-1) 8.43% | max response (NIH3T3) -3.76% | Potency (HEK293T)

CC1(C)CC2C3=CCC4C5(C)CCC(OC6OC(CO)C(O)C(OC7OC(CO)C(O)C(OC8OC(CO)C(O)C(OC9OC(COC%10OC(CO)C(O)C(O)C%10O)C(O)C(O)C9O)C8O)C7O)C6O)C(C)(C)C5CCC4(C)C3(C)CCC2(C(=O)O)CC1O (stereo not drawn)
inactive: outcome (CRL-7250) | outcome (HEK293) | max response (HaCat) -4.22% | max response (KB-3-1) -7.8% | max response (NIH3T3) 2.99% | outcome (HEK293T) inactive [at 9.27 µM]

C[C@@H]1C(=O)O[C@H]2CC34[C@H]5C[C@@H](C(C)(C)C)C36[C@@H](OC(=O)[C@@H]6O)O[C@@]4(C(=O)O5)[C@]21O (stereo partly drawn)
inactive: max response (CRL-7250) 3.21% | outcome (HEK293) | max response (HaCat) -17.8% | max response (KB-3-1) -3.91% | max response (NIH3T3) 1.08% | Potency (HEK293T)

C=C(C)C1CC2(CO)C(=CC1=O)CCC(O)C2C (stereo not drawn)
inactive: max response (CRL-7250) 3.39% | outcome (HEK293) | max response (HaCat) -2.77% | max response (KB-3-1) 4.67% | outcome (NIH3T3) | Potency (HEK293T)

CC(c1c[nH]c2ccccc12)C(O)C(=O)O (stereo not drawn)
inactive: max response (CRL-7250) -1.71% | outcome (HEK293) | max response (HaCat) -10.2% | outcome (KB-3-1) | max response (NIH3T3) 3.62% | Potency (HEK293T)

COC1CC(=O)CCC(C)OC(=O)CC1O (stereo not drawn)
inactive: max response (CRL-7250) -4.48% | outcome (HEK293) | max response (HaCat) 1.84% | outcome (KB-3-1) | max response (NIH3T3) 4.21% | Potency (HEK293T)

COC(=O)[C@@H]1C2CC3c4[nH]c5ccccc5c4CCN3CC2CC[C@@H]1O (stereo partly drawn)
inactive: outcome (CRL-7250) | outcome (HEK293) | max response (HaCat) -0.215% | max response (KB-3-1) 6.91% | outcome (NIH3T3) | Potency (HEK293T)

CC1=CC(=O)CC(C)(CO[C@@H]2O[C@H](CO)[C@@H](O)[C@H](O)[C@H]2O)C1(O)/C=C/C(C)=C/C(=O)O (stereo partly drawn)
inactive: outcome (CRL-7250) | outcome (HEK293) | max response (HaCat) -0.434% | outcome (KB-3-1) | outcome (NIH3T3) | Potency (HEK293T)

C/C(=C\CO)CC/C=C(\C)C(=O)O[C@H]1[C@H](OC2OC=C(C(=O)O)C3CCC(C)(O)C23)O[C@H](CO)[C@@H](O)[C@@H]1O (stereo partly drawn)
inactive: max response (CRL-7250) -10.5% | outcome (HEK293) | max response (HaCat) 1.01% | outcome (KB-3-1) | max response (NIH3T3) 0.631% | Potency (HEK293T)

CO[C@@]12CC3[C@@H]([C@@H](O)[C@@H](OC(C)=O)C4[C@](C)(COC(C)=O)CCC[C@]34C)[C@@H](C)C1=CC(=O)O2 (stereo partly drawn)
inactive: outcome (CRL-7250) | outcome (HEK293) | max response (HaCat) 3.42% | outcome (KB-3-1) | outcome (NIH3T3) | Potency (HEK293T)

CC(C)(OC1OC(CO)C(O)C(O)C1O)C1CCC(O)(CO)C2CC(O)C(C)(O)C2C1 (stereo not drawn)
inactive: max response (CRL-7250) -5.53% | outcome (HEK293) | max response (HaCat) 0.555% | max response (KB-3-1) 2.34% | outcome (NIH3T3) | Potency (HEK293T)

NC(=O)c1ccc(OCC2NC(=O)C3CCCN3C2=O)cc1 (stereo not drawn)
inactive: max response (CRL-7250) -2.01% | outcome (HEK293) | max response (HaCat) -3.74% | max response (KB-3-1) 6.37% | outcome (NIH3T3) | Potency (HEK293T)

Nc1nc(CC(=O)Nc2ccc(CCNCC(O)c3ccccc3)cc2)cs1 (stereo not drawn)
inactive: max response (CRL-7250) 2.98% | outcome (HEK293) | max response (HaCat) -9.93% | outcome (KB-3-1) | outcome (NIH3T3) | Potency (HEK293T)

Cn1c(=O)c2nc(/C=C/c3cccc(Cl)c3)n(C)c2n(C)c1=O
inactive: outcome (CRL-7250) | outcome (HEK293) | max response (HaCat) -5.76% | outcome (KB-3-1) | max response (NIH3T3) -2.68% | Potency (HEK293T)
